The assay deals with RecQ-like DNA helicase BLM (Homo sapiens) (UniProt P54132). Description: qHTS for Inhibitors of Bloom's syndrome helicase (BLM): Helicase ATPase Orthogonal Confirmatory Assay for SAR. As to conditions: purified BLM helicase ATPase activity assay; series mostly up to 57.1 µM. From the text:
Human RecQ DNA helicases participate in maintenance of genome stability and DNA repair. While other types of helicases have been explored as targets for drug development, members of the RecQ family have remained less well characterized. Mutations of the Bloom helicase gene have been associated with the rare human genetic disease called Bloom syndrome. […] Moreover, identified inhibitors can be used in cells and animal models to examine the consequences of inhibition on the survival of cancer cells where it has been shown that BLM plays an important role.
A fluorescence-based, biochemical assay in 1536 well format was developed to evaluate inhibition of BLM DNA unwinding activity. This assay was used to screen the MLPCN library. […] This luminescence assay employs a purified BLM enzyme and a single stranded BLM oligo substrate ([…]). For this assay increase in luminescence signal is greater than or equal to 700 RLU. […]
Three microliter of reaction buffer (25mM Tris-HCl pH 8.0, 50mM NaCl, 2mM MgCl2, 1mM DTT, and 0.01% Tween- 20, and 2nM BLM enzyme) was dispensed into a 1536-well assay plates (Greiner, solid white medium-binding) via Aurora Discovery BioRAPTR Flying Reagent Dispenser (FRD). […] After 30 min at room temperature, the luminescence signal was detected using the ViewLux CCD imager. […]
A general note: qHTS replaces the single test concentration by a dilution series.

Inconclusive results are not listed. Active and inactive are the calls of the source. The call rests on the fitted dose curve; in most records, active means well fitted inhibition curve with a large enough effect; inconclusive means small, poorly fitted or top-dose-only effect; inactive means flat fitted curve, though single readings scatter.

Chain of RecQ-like DNA helicase BLM (Homo sapiens) (P54132 whole entry, looked up): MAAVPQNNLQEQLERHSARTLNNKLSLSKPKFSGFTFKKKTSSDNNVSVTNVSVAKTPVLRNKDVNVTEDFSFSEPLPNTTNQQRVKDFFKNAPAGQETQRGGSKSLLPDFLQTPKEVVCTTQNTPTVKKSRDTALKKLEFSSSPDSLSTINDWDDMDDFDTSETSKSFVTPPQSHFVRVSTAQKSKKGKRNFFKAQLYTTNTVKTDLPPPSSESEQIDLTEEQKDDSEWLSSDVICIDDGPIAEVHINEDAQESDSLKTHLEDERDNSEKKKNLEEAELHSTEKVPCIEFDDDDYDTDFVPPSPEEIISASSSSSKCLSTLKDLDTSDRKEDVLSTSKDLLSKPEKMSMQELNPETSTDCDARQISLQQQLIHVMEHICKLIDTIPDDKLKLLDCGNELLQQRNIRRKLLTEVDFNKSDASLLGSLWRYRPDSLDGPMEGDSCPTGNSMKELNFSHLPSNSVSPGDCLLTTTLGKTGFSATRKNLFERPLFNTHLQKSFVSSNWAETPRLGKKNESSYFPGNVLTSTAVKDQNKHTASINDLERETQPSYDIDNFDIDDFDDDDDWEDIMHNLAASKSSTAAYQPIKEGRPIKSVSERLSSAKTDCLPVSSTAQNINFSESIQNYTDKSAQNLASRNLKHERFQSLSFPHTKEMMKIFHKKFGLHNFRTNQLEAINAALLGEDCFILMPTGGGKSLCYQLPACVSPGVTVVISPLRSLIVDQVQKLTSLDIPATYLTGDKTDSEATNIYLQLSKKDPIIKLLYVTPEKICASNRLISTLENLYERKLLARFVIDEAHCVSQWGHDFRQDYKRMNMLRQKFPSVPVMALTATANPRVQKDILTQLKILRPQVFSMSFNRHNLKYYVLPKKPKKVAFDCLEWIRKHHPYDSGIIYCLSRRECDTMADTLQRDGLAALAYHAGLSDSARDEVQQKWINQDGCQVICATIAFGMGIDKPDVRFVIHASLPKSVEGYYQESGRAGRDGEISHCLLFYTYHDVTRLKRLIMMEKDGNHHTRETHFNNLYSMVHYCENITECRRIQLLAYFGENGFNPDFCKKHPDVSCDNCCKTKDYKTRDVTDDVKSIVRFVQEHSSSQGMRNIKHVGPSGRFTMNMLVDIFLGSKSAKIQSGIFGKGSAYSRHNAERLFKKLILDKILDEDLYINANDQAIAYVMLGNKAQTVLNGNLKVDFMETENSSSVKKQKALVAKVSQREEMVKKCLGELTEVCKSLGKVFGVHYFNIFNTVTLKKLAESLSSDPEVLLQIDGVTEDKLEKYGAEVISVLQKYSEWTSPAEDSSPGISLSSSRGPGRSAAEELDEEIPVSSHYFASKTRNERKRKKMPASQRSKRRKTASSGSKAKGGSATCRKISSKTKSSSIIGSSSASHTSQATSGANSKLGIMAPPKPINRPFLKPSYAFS

With `N#Cc1ccc(NC(=O)Nc2nnc(-c3ccncc3)s2)cc1C(F)(F)F`, the outcome was inactive.

Source of the values: PubChem BioAssay AID720549 (National Center for Advancing Translational Sciences (NCATS), 2013).
